Test results as given in PubChem BioAssay AID504834 (National Center for Advancing Translational Sciences (NCATS), 2011).
Out of some 320,000 compounds screened, about 22,000 (6.9%) were called active. Inconclusive results (about 27%) are left out. This is one part of a sample in which actives are shown more often than they occur. Values without a mark were called inactive. Calls come from the whole dose curve; as a rule, active = well fitted inhibition curve with a large enough effect; inconclusive = small, poorly fitted or top-dose-only effect, or another doubt; inactive = no such curve, though single readings can be large or run the other way.

assay: Primary qHTS for delayed death inhibitors of the malarial parasite plastid, 96 hour incubation; settings: P. falciparum luciferase reporter growth; series mostly up to 28.7 µM; activity change, negative = inhibition: at the top concentration
Method in brief: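 Two parasite generations (96 h, 37 C, 5% CO2) of compound exposure in infected erythrocytes (0.05% parasitemia, 2% hematocrit). Luciferase-reporter P. falciparum; decreased luminescence indicates inhibited growth, aimed at apicoplast-acting delayed death.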
% is set by controls: 0 for no effect and ±100 for the full control effect; potency is the fitted concentration of half-maximal effect.

Compound	activity change, negative = inhibition	Potency
CCOC(=O)N1CCN(Cc2nc(Cc3cccc(C(F)(F)F)c3)no2)CC1		9.28 µM (active)
COc1ccc(C(CC(=O)O)NC(=O)Cc2ccccc2)cc1 (stereo not drawn)		2.94 µM (active)
CCOc1ccc(C(CC(=O)O)NC(=O)Cc2ccccc2)cc1OC (stereo not drawn)	31.4%	
CCOc1ccc(NS(=O)(=O)c2ccc(Cl)c(C(=O)N(C)Cc3cccnc3)c2)cc1	-18.3%	
CC(C)NC(=O)COCc1cc(-c2ccc3c(c2)OCO3)on1	-15.2%	
Cc1cnc(NC(=O)c2ccc(Cl)nc2)s1	-12.9%	
Cc1ccc2nc(COc3ccc(N(C)S(=O)(=O)c4ccccc4)cc3)cc(=O)n2c1		10.4 µM (active)
Cc1cc2c(cc1S(=O)(=O)NCc1ccc(Cl)cc1)OCC(=O)N2	-23.1%	
CCC(CC)COC(=O)C1=C(C)NC(=O)NC1c1ccc([N+](=O)[O-])cc1 (stereo not drawn)		4.65 µM (active)
O=C(Nc1cccc2ccccc12)N1CCC2(CC1)OCCO2	-27.2%	
Cc1ccc(CSc2nsc(C)c2C#N)cc1	15.2%	
COC(OC)c1ccnc(SCc2ccccc2Cl)n1	4.36%	
O=C(Nc1nccs1)C1CCN(S(=O)(=O)c2ccc(Cl)c(C(F)(F)F)c2)CC1		13.1 µM (active)
Cc1cc(OCC(=O)N2CCN(c3ncccn3)CC2)ccc1Cl	35.5%	
O=C(CCN1C(=O)C2C3CCC(C3)C2C1=O)Nc1ccc(Cl)cc1Cl (stereo not drawn)		7.38 µM (active)
COc1ccc2[nH]c(C(=O)Nc3ccccc3Cl)cc2c1	103%	
COc1ccc(CCNC(=O)CCn2c(=O)oc3ccccc32)cc1OC	-20.2%	
CCC1(C(=O)c2ccccc2)C(c2cccc([N+](=O)[O-])c2)C1(C(=O)OC)C(=O)OC (stereo not drawn)		13.1 µM (active)
CN(C(=O)CCN1C(=O)/C(=C/c2ccccc2F)SC1=S)C1CCS(=O)(=O)C1 (stereo not drawn)	-30.6%	
CC(=O)OC(COc1ccc(F)cc1)Cn1cnc2ccccc21 (stereo not drawn)	-11.5%	
O=C(NN1C(=O)C2C3C=CC(O3)C2C1=O)c1ccncc1 (stereo not drawn)	31.8%	
O=C(Nc1ccccc1)N1CCC(C(=O)N2CCN(Cc3ccccc3)CC2)CC1	-19.7%	
Cc1c(C=O)n(C)n(-c2ccccc2)c1=O	30.2%	

Compound	activity change, negative = inhibition	Potency
CCOc1ccc(N(CC(=O)NCC2CCCO2)S(=O)(=O)c2ccc(C)cc2)cc1 (stereo not drawn)	17.6%	
C=CCOc1ccc(/C=C2/C(=O)ON=C2C)cc1OCC	2.1%	
O=C(c1c(F)cccc1F)N1CCN(S(=O)(=O)c2ccc3c(c2)OCCO3)CC1	-5.48%	
Cc1ccc(OCCCC(=O)Nc2ccc(S(=O)(=O)Nc3cc(C)nc(C)n3)cc2)cc1	2.09%	
CC(C)(C)c1nc(NCC2CCCO2)c2nnn(Cc3ccccc3)c2n1 (stereo not drawn)	-41.5%	
CNC(=O)c1sc(NCc2ccccc2OC)nc1C	8.94%	
Cc1ccc(OCC(=O)N2CCN(S(=O)(=O)c3ccc(Cl)s3)CC2)cc1C		9.28 µM (active)
CCOC(=O)CNc1nc2ccccc2n2c(C)nnc12	-0.978%	
COc1ccc(C(=O)NC(=S)NC2CCCCC2)cc1	-0.349%	
O=C(COc1ccc(Cl)cc1)Nc1ccc2c(c1)OCO2	45.3%	
C=CCC1=C/C(=C\c2c(N)n3nc(CC(=O)N4CCOCC4)sc3nc2=O)C=C(OC)C1=O	-14.7%	
c1ccc(C2CCC(N3CCC(N4CCCCC4)CC3)CC2)cc1 (stereo not drawn)		2.62 µM (active)
O=C(Nc1ccc2c(c1)CCC2)c1cccc(S(=O)(=O)N2CCN(c3ccc(F)cc3)CC2)c1		9.28 µM (active)
CN1CCc2nc(SC(C(=O)O)c3ccccc3)c(C#N)c(-c3cccs3)c2C1 (stereo not drawn)	2.82%	
O=C(Cc1ccccc1)N1CCN(C2CCCCCC2)CC1	203%	
CCOC(=O)CCNC(=O)N1CCCC(C(=O)c2ccccc2SC)C1 (stereo not drawn)	-6.64%	
O=C(COc1ccccc1)Nc1nonc1NC(=O)COc1ccccc1	-1.51%	
Cc1ccc(S(=O)(=O)N(C)C)cc1NC(=O)COC(=O)/C=C/c1cccs1	-0.398%	
COc1cccc(CNC(=O)c2n[nH]c3ccccc23)c1	82.7%	
Cc1ccc(SCC(=O)Nc2ncc(C)s2)cc1	3.99%	
COC(=O)C1=C(c2ccc(F)cc2OCc2ccccc2)C[C@@H]2CC[C@H]1N2C(=O)NCc1ccc2[nH]ccc2c1		5.86 µM (active)
CCOC(=O)N1CCN(C(=O)C2CCN(S(=O)(=O)c3cc(Cl)ccc3OCC)CC2)CC1	38.7%	
COc1ccc(CCNS(=O)(=O)c2ccc(F)cc2)cc1OC	4.43%	

Compound	activity change, negative = inhibition	Potency
CNCC(O)c1ccc(O)c(O)c1 (stereo not drawn)	3%	
CC(=O)Nc1cccc(C(=O)OCN2C(=O)c3ccccc3C2=O)c1	-2.17%	
Cn1c(O)c(C=Nc2ccc3c(c2)CCC3)c(=O)n(C)c1=O	-0.84%	
O=C(O)c1ccccc1CSc1nc2ccccc2s1	58.7%	
CCOC(=O)C1CCCN(C(=O)CN(c2ccc(OC)cc2)S(=O)(=O)c2c(C)noc2C)C1 (stereo not drawn)	67.4%	
COc1ccc(NC(=O)C2CCC(CNc3c(N4CCCCC4)c(=O)c3=O)CC2)c(OC)c1 (stereo not drawn)	-15.3%	
CCCCC(=O)Nc1ccc(C(=O)Nc2cc(C(F)(F)F)ccc2Cl)cc1	-15.4%	
O=C(NNC(=O)c1ccccc1[N+](=O)[O-])Nc1ccccc1C(F)(F)F		11.7 µM (active)
CCOC(=O)c1cccnc1NC(=O)c1ccncc1	18.8%	
Cc1sc2ncn(CC(=O)NCCN(C)C)c(=O)c2c1S(=O)(=O)N1CCC(C)CC1	8.01%	
Cc1ccc(S(=O)(=O)N2CCN(C(=O)N3CCOCC3)CC2)c(C)c1	0%	
Cc1ccc(/C=C2\SC(=S)N(CCC(=O)Nc3ccc(O)cc3)C2=O)cc1	46.5%	
O=C(c1ccc2c(c1)OCCO2)C1CCN(S(=O)(=O)c2cccc(F)c2)CC1	-2.68%	
O=[N+]([O-])c1cc([N+](=O)[O-])c(Oc2cc(F)cc(F)c2F)cc1NN1CCCCC1	38.5%	
Cc1c(Cl)cccc1NC(=O)[C@@]1(CC(=O)O)CC(/C=C/c2ccccc2)=NO1	12.7%	
COc1ccc(OC)c(/C=N/NC(=O)c2ccc[n+](CC(=O)c3ccccc3)c2)c1	13.8%	
Cc1ccc(N2C(=O)C3C4C=CC(CC4)C3C2=O)cc1Cl (stereo not drawn)		3.7 µM (active)
O=S(=O)(c1ccc(Cl)s1)N1CCC2(CC1)OCCO2	-6%	
O=C(C1CCCN(S(=O)(=O)c2ccccc2)C1)N1CCN(c2ccc(F)cc2)CC1 (stereo not drawn)	107%	
O=C(O)[C@@H](S)[C@H](S)C(=O)O		1.69 µM (active)
COc1ccc(C(=O)OCC(=O)Nc2ccc3[nH]c(=O)[nH]c3c2)c(OC)c1OC	7.27%	
CCC(C)(C)NC(=O)CN(C(=O)CCC(=O)Nc1nccs1)c1ccc2c(c1)OCO2	-16.6%	
